Hits are enriched below; roughly 3.9% of the tested compounds scored in any of these assays.
CCHF vOTU inh: blocks the CCHF virus ovarian tumor domain protease. CCHFV vOTU protease, Pep-AMC fluorescence. inhibition, % at 11.5 µM. 0.55% of 370,000 active. AID 651958; in the data active = inhibition above about 30%
BoNT-F LC inh: BoNT F light chain protease inhibition; Multiplex microsphere protease cleavage assay, flow cytometry; inhibition, % at 10 µM; 0.22% of 360,000 active; AID 588497; in the data active = inhibition above about 35%, passing the limit was not always enough; inconclusive = no clear call, values can overlap the other calls
Anthrax LF inh2: inhibitors of Bacillus anthracis lethal factor protease | multiplex microsphere protease cleavage assay, LF | P15917 | inhibition, % at 10 µM | 0.12% of 360,000 active | AID 588501
BoNT-A LC inh2: inhibitors of Botulinum neurotoxin A light chain protease; multiplex microsphere protease substrate cleavage, flow cytometry; inhibition, % at 10 µM; 0.17% of 360,000 active; AID 588499
Bead autofluor: compound fluorescence in toxin protease inhibitor counterscreen; compound autofluorescence counterscreen, microsphere flow cytometry; active compounds read high; 3.1% of 360,000 active; fluorescence intensity (test concentration not listed); AID 624483; in the data active = fluorescence intensity above about 16000; inconclusive = no clear call, values can overlap the other calls
SARS 3CLpro inh: SARS-CoV 3CLpro protease inhibition. recombinant SARS-CoV 3CLpro, quenched FRET peptide cleavage. 0.14% of 290,000 active. inhibition, % at 6 µM. P0C6X7. AID 1706; in the data active = inhibition above about 12%
Numbers stand for hits; . = inactive; ? = inconclusive; / = no result shown. Cut-off read from the data, not from the text of the source, unless noted: active = inhibition above about 30%; inconclusive = no clear call, values can overlap the other calls; inactive = below that.

SMILES	CCHF vOTU inh	BoNT-F LC inh	Anthrax LF inh2	BoNT-A LC inh2	Bead autofluor	SARS 3CLpro inh
C=CCN1C(=O)/C(=C/c2ccccc2)S/C1=N/c1nccs1	.	.	.	.	.	.
CCOC(=O)c1c(NC(C)=O)sc2c1CCN(Cc1ccccc1)C2	.	.	.	.	.	.
COC(=O)c1c(NC(=O)c2cnccn2)sc2c1CCC2	.	.	.	.	.	.
COc1ccc(NC(=O)c2noc3c2CCC3)cc1	.	.	.	.	.	.
CC(C)[C@H](NC(=O)[C@@H]1CCCN1)C(=O)N1CCC2CCN(S(=O)(=O)c3ccccc3)CC21 (some centres undefined)	.	/	/	/	/	/
COc1ccc(S(=O)(=O)NCCC(=O)NCc2ccc(F)cc2)cc1	.	.	.	.	19366	.
COc1ccc(Cl)cc1NC(=O)NC(C)c1ccncc1 (centres undefined)	.	.	.	.	17204	.
COC(=O)[C@@]12CCCCC=C1N(CCc1ccc(Cl)cc1)C(=O)[C@H]2CC(=O)NCC12CC3CC(CC(C3)C1)C2	.	/	/	/	/	/
CCOC(=O)C1CCCN(c2c(NCCCN(CC)c3ccccc3)c(=O)c2=O)C1 (centres undefined)	.	.	.	.	24139	.
CCCC(=O)Nc1ccc2c(c1)C(=O)N(C)[C@H]1CC[C@@H](CC(=O)OC)O[C@@H]1CO2	.	/	/	/	/	/
COc1cccc(N(CC(=O)NCC2CCCO2)C(=O)CNS(=O)(=O)c2ccccc2)c1 (centres undefined)	.	.	.	.	.	.
Cc1cc2c(c(=O)o1)[C@@]1(C(=O)N(c3ccccc3)c3ccccc31)C1=C(CCCC1=O)O2	.	/	/	/	/	/
CCOc1ccc(NS(=O)(=O)c2cc(OC)ccc2OC)cc1	.	.	.	.	.	.
N#Cc1ccc(S(=O)(=O)N2CCCc3nc(-c4ccc(Br)cc4)ccc32)cc1	.	/	/	/	/	/
COc1ccc(Cl)cc1NC(=O)CCc1ccccc1	.	.	.	.	.	.
Cc1ccc(-c2nnn(CC(=O)N(CC(=O)NC3CCCC3)c3cnc4ccccc4c3)n2)o1	.	.	.	.	20315	.
CC(C)(C)c1cc(Cc2ccccc2)[nH]n1	.	.	.	?	23025	.
O=c1/c(=C/c2cccc3ccccc23)sc2ncnn12	.	.	.	.	.	.
CC1=NC(=O)C(N=Nc2cccc(O)c2)N1c1ccccc1 (centres undefined)	.	.	.	.	16879	.
Cc1ccc(Nc2nc3c([nH]2)c(=O)n(C)c(=O)n3C)cc1	.	.	.	.	20196	.
CCOC(=O)[C@]12CCCCC/C=C\1N(CCc1ccc(Cl)cc1)C(=O)[C@H]2CC(=O)N1CCCC1	.	/	/	/	/	/
O=C(NC(Cc1ccccc1)C(=O)O)c1ccccc1 (centres undefined)	.	.	.	.	.	.
COC(=O)c1cc(NC(=O)Nc2cc(OC)ccc2OC)cc(C(=O)OC)c1	.	.	.	.	23932	.
COc1cc(N2CCCC2)c(OC)cc1/C=C(/C#N)c1ccc(F)cc1	.	35	.	.	.	.
C(=C\c1ccccc1)/CN1CCN(c2ncnc3c2oc2ccccc23)CC1	.	.	.	?	17552	.
SMILES	CCHF vOTU inh	BoNT-F LC inh	Anthrax LF inh2	BoNT-A LC inh2	Bead autofluor	SARS 3CLpro inh
COc1ccc(NC(=O)c2oc3ccccc3c2C)c(OC)c1	.	.	.	?	22634	.
CNC(=S)NNC(=O)CCn1nc(C)c(Br)c1C	.	.	.	.	.	.
COc1ccc(-c2nc(C#N)c(N3CCc4ccccc4C3)o2)cc1OC	.	.	.	.	17078	.
Cc1nc(-c2cccnc2)sc1C(=O)Nc1cccc(C(F)(F)F)c1	.	.	.	?	22572	.
CCc1ccc(S(=O)(=O)NCc2cccs2)cc1	.	.	.	.	.	.
Cc1cccc(C(=O)NCCN2CCN(c3ccccc3)CC2)c1	.	.	.	.	.	.
COC(=O)[C@]12C[C@H](CC(=O)N3CCOCC3)C(=O)N(CCc3ccc(OC)c(OC)c3)C1=C[C@H](C(C)C)O[C@@H]2C1CC1	.	/	/	/	/	/
O=C(Nc1ccc(F)cc1)c1cnc(-c2ccccc2)nc1-c1ccccc1	.	.	.	?	18660	.
O=C(c1ccco1)N1CCN(c2nc(C(F)(F)F)nc3c2nnn3Cc2ccccc2)CC1	.	.	.	.	24937	.
CCOC(=O)c1c(NC(=O)c2ccccc2Br)sc2c1CCc1ccccc1-2	.	.	.	?	22027	.
Cc1c(CN(C)C(=O)c2ccc(Br)o2)cnn1C	.	.	.	?	19727	.

Screening data as filed in PubChem.
